Measurements reported in PubChem BioAssay AID1259240 (Keith Lab, Institute of Cancer Science, University of …, 2017).
A number with no mark means an inactive call. The source made the active and inactive calls. No stated cut-off is given here; in the data, active means fold change mostly below about -2 (no sharp cut-off); inactive means mostly above about -1.8.

assay: TERT promoter activity modulators, primary screen, cell-based, luciferase reporter, human (AID 1259240); settings: A2780 TERT promoter luciferase reporter, 16 h; at 20 µM, fold versus average of vehicle-only wells

Row | Structure (SMILES) | fold change
1 | CCn1c(Oc2ccccc2)nc2c1c(=O)n(C)c(=O)n2C | -1.53
2 | CSc1ccc(/C=c2\sc3nc(-c4ccco4)nn3c2=O)cc1 | -1.12
3 | Cc1ccc(-c2cc(C(F)F)n3ncc(C(=O)Nc4cccnc4Cl)c3n2)cc1 | -1.66
4 | CC1CCCN(C(=O)c2ccc3c(=O)n4c(nc3c2)CCCCC4)C1 (stereo not drawn) | 1.14
5 | O=C(CSc1ncnc2ccccc12)N1CCCc2ccccc21 | -1.11
6 | Cc1ccc(-c2cc(C(F)F)n3ncc(C(=O)N4CCC(C)CC4)c3n2)cc1 | 1.16
7 | Cc1cc2c(c(=O)[nH]1)C(=O)O/C2=C\c1cc([N+](=O)[O-])ccc1O | -1.57
8 | CC1CCCCC1NC(=O)c1cc2c(s1)-c1ccccc1OC2 (stereo not drawn) | -2.96 (active)
